Data reported in PubChem BioAssay.

Assay: basal RPMI8226 viability, no added stimulus, profiling panel, cell-based, calcein-AM fluorescence, 48 h, PK04 Diversity Set (AID 1166);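 also: cells grown under basal conditions without added stimulus; test concentration not given here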
Details: RPMI8226 myeloma viability, higher = more signal

Structure (SMILES)	z-score
[N-]=[N+]=NCc1ccccc1[C@@H]1OC(c2ccc(OCCCO)cc2)=N[C@]1(CCS(=O)(=O)c1ccccc1)C(=O)O	-0.206
CC1CC/C=C\[C@H]2OC34C=CCN(c5ccc(Cl)cc5)C(=O)[C@H]3N(C(C)CO)C(=O)[C@]4(C)C2C(=O)O1 (stereo not given in full)	0.37
C=CC[C@]1(C(=O)N2CCCCC2)N=C(c2ccc(OCCCO)cc2)O[C@H]1c1ccccc1CN=[N+]=[N-]	-1.15
COc1ccc([Si](C)(C)[C@H]2[C@H](CC(=O)N3CCC[C@H]3CO)O[C@@]3(C(=O)N(Cc4ccc(N5CCOC5=O)cc4)c4ccccc43)[C@@H]2C)cc1	-3.98
Cc1cc(C)c(C(O)C2C=CC3C(=O)N(c4ccccc4)C(=O)C3N2Nc2ccccc2F)c(C)c1 (stereo not given)	0.48
CC[C@@H]1O[Si](C(C)C)(C(C)C)c2c1cc(-c1cc(C)c(OC)c(C)c1)nc2-c1ccc(Oc2ccccc2)cc1	-0.388
O[C@@H](Cc1ccccc1)[C@@H](/C=C/C1CC1)N(CC#Cc1ccccc1)Cc1ccccc1Br	-0.353
COC(=O)C/C=C/C[C@]1(O)C(=O)N(C)c2ccccc21	-0.419
C=CC[C@@]1(C(=O)NCCCOC)N=C(c2ccc(OCCCO)cc2)O[C@@H]1c1ccccc1N=[N+]=[N-]	0.241
COC(=O)[C@@H]1N=C(c2ccc(OCCCO)cc2)O[C@@H]1C	-0.086
CCCC=C(CCC)[C@@H](NC(=O)c1cccs1)c1ccc(C(=O)OC)cc1	0.45
COc1cc(NN2C(C(O)c3cc(OC)c(OC)c(OC)c3)C=CC3C(=O)N(C)C(=O)C32)cc(OC)c1OC (stereo not given)	-0.176
COc1cc(OC)c(C(O)C2C=CC3C(=O)N(Cc4ccccc4)C(=O)C3N2n2cnnc2)cc1Br (stereo not given)	-0.0145
C=CCC(OC(C)=O)[C@@H]1[C@@H](N(Cc2cc3ccccc3o2)C(=O)Cc2ccc(F)cc2)c2cc(OCCCO)ccc2N1C(=O)Cc1ccc2ccccc2c1 (stereo not given in full)	-0.759
COc1ccc(CCNC(=O)[C@@H]2c3ccccc3C(=O)N(C3CCCCC3)[C@H]2c2ccc(CO)cc2)cc1	-0.746
C[N+](C)(C)CCCC[C@@H]1NC(=O)[C@@H]2C[C@H](C(=O)NCCCCCCN)[C@H](c3cccc(OCCO)c3)N2C1=O	-0.013
O=C1C2C=CC(C(O)C3CC=CCC3)N(Nc3ccccc3)C2C(=O)N1c1ccccc1 (stereo not given)	-1.14
O=C1C2C=CC(C(O)c3ccco3)N(Nc3ccccc3F)C2C(=O)N1c1ccccc1 (stereo not given)	0.243

Structure (SMILES)	z-score
COC(=O)c1c(CC[C@@H](CO)NC(=O)N2CCC[C@H]2Cn2cc(C3(O)CCCCC3)nn2)oc(C(C)=O)c1C(=O)OC	0.577
C=C(/C(=C/C[C@H](OC(=O)c1ccncc1)c1ccc(CO)o1)c1cnc2ccccc2c1)C(C)C	-1.25
COCC(=C=CC[C@H](O)c1ccccc1OCCO)C[C@H](O)c1ccccn1	0.139
CC(C)c1ccc(NN2C(C(O)c3ccc(F)cc3)C=CC3C(=O)N(c4ccccc4)C(=O)C32)cc1 (stereo not given)	-1.46
CO[C@H]1O[C@H](CO)[C@@H](OC(=O)Nc2ccc3c(c2)OCO3)[C@H](OC(=O)Nc2ccc3c(c2)OCO3)[C@@H]1OC(=O)Nc1ccc2c(c1)OCO2	-1.84
CCCNC(=O)[C@@H]1c2ccccc2C(=O)N(Cc2ccc(OC(F)(F)F)cc2)[C@H]1c1ccc(CO)cc1	0.485
CCOC(=O)C[C@H]1[C@H](OC(=O)c2cc3ccccc3oc2=O)[C@@H](NC(=O)c2ccccc2)c2cc(OCCCO)ccc2N1C(=O)c1ccccc1	-2.3
CCCNC(=O)[C@@]1(C)c2ccccc2C(=O)N(c2ccc(C)cn2)[C@H]1c1ccc(CO)cc1	0.526
CC(C)C(O)C1C=CC2C(=O)N(c3ccccc3)C(=O)C2N1Nc1ccccc1 (stereo not given)	-1.03
CCCCC(CC)C(O)C1C=CC2C(=O)N(c3ccccc3)C(=O)C2N1Nc1ccc(C#N)cc1 (stereo not given)	0.368
COc1ccc(CCNC(=O)[C@@]2(Cc3ccccc3I)c3ccccc3C(=O)N(C3CCCCC3)[C@H]2c2ccc(CO)cc2)cc1	-2.47
[N-]=[N+]=Nc1ccccc1C[C@@]1(C(N)=O)N=C(c2ccc(OCCCO)cc2)O[C@@H]1c1ccccc1N=[N+]=[N-]	-4.08
C=CCN1C(=O)[C@]2(CCS(=O)(=O)c3ccccc3)N=C(c3ccc(OCCCO)cc3)O[C@@H]2c2ccccc21	0.716
NC(=O)NCC#Cc1ccc2c(c1)[C@]1(C(=O)N2)[C@H](c2ccccc2OCCO)N2[C@H](c3ccccc3)[C@H](c3ccccc3)OC(=O)[C@H]2[C@@H]1C(=O)O	0.713
NCCCCCNC(=O)[C@H]1C[C@H]2C(=O)N3CCC[C@H]3C(=O)N2[C@H]1c1cccc(OCCO)c1	-0.881
COc1ccc([Si](C)(C)[C@@H]2[C@@H](CCO)O[C@]3(C(=O)N(Cc4cccc(NC(=O)[C@H](C)O)c4)c4ccccc43)[C@H]2C)cc1	-4.36
CCCCN1CC=CC23O[C@@H]4/C=C\CCCOC(=O)C4[C@H]2C(=O)N(CCO)[C@@H]3C1=O (stereo not given in full)	-0.711
